TrxR1 inh = qHTS Assay for Inhibitors of Mammalian Selenoprotein Thioredoxin Reductase 1 (TrxR1): qHTS | recombinant rTrxR1, NADPH fluorescence consumption, selenite substrate | Potency, µM (highest dose often 114 µM), inactives show at the top dose activity change, negative = inhibition, actives largely listed as inhibitors | 390,000 tested, 1% active; further: potency means the concentration at half of the fitted maximal effect; on the % scale 0 is the no-effect control and ±100 the full control effect; nearly all actives have a fitted effect of over 65% in size
Target sequence (O89049 whole entry, looked up): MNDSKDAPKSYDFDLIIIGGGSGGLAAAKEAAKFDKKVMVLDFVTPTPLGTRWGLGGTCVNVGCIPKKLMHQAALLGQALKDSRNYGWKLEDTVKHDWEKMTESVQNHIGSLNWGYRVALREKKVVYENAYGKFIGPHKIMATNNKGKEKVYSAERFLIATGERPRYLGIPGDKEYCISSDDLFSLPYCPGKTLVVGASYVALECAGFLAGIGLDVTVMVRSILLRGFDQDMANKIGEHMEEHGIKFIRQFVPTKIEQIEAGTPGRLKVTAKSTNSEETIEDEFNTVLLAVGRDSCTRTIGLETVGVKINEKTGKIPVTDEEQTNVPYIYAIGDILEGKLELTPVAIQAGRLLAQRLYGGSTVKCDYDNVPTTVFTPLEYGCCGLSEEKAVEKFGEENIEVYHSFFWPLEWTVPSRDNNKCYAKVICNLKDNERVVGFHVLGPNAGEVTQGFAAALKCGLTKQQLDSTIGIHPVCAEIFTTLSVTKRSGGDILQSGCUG
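Rat TrxR1 (90 nM in the dispensed reagent) was pre-reduced with 400 uM NADPH for 5 min at room temperature, then incubated with compound for 15 min. After 400 uM selenite was added, NADPH fluorescence (Ex 340/Em 450 nm) was followed for 8 min.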
TrxR1 substrate = qHTS Assay for Substrates of Mammalian Selenoprotein Thioredoxin Reductase 1 (TrxR1): qHTS. Potency, µM (highest dose often 114 µM), for inactives: at the top dose activity change, negative = substrate turnover. 390,000 tested, 0.01% active. Thioredoxin reductase 1, cytoplasmic (Rattus norvegicus), O89049. purified TrxR1 substrate turnover, NADPH consumption readout. AID 588456, 2011; further: potency means the concentration at half of the fitted maximal effect; on the % scale 0 is the no-effect control and ±100 the full control effect; nearly all actives have a fitted effect of over 50% in size
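Rat TrxR1, dispensed at 90 nM, was prereduced with 400 uM NADPH (final) for 5 min at ~22 deg C, then incubated with compound 15 min before 400 uM selenite. A first-read NADPH fluorescence drop versus no-compound background flagged substrates.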
Sfp PPTase inh = qHTS Assay for Inhibitors of Bacillus subtilis Sfp phosphopantetheinyl transferase (PPTase); 4'-phosphopantetheinyl transferase ffp (Bacillus subtilis), Q9F4F7; Biochemical Sfp PPTase activity, qHTS; Potency, µM, inactives show largest response in the series, negative = inhibition, most hits filed as inhibitors; 310,000 tested, 3.5% active; AID 1490, 2009;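 further: the enzyme is Sfp with the accession as filed and its product quenches rhodamine fluorescence; potency means the concentration at half of the fitted maximal effect; 0% = enzyme reaction without inhibitor and -100% = no enzyme wells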
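Fluorescence-quenching assay: 15 nM Sfp-PPTase preincubated 15 min at room temperature with compound, then 5 uM rhodamine-CoA and 12.5 uM BHQ-2-labelled YbbR peptide added. Fluorescence (ex 525/em 598 nm) read at start and after 30 min; difference gives rate.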
PLK1 PBD block = qHTS for Inhibitors of PLK1-PDB (polo-like kinase 1 - polo-box domain): Primary Screen; Plk1 PBD binding of FITC phosphopeptide, fluorescence polarization; 360,000 tested, 2.8% active; Potency, µM, for inactives: max response, negative = inhibition, usual class: inhibitors; AID 720504, 2013; Serine/threonine-protein kinase PLK1 (Homo sapiens), P53350; further: potency means the concentration at half of the fitted maximal effect; series mostly up to about 57 µM; on the % scale 0 is the no-effect control and ±100 the full control effect; nearly all actives have a fitted effect of over 65% in size
mIDH1 inhibitor = qHTS for Inhibitors of mutant isocitrate dehydrogenase 1 (IDH1): qHTS | Isocitrate dehydrogenase [NADP] cytoplasmic (Homo sapiens), O75874 | IDH1-R132H enzyme, NADPH consumption, diaphorase/resazurin fluorescence | Potency, µM (highest dose often 76.6 µM), for the others: at the top dose activity change, negative = inhibition, hits mostly inhibitors | 390,000 tested, 0.093% active; further: potency means the concentration at half of the fitted maximal effect; on the % scale 0 is the no-effect control and ±100 the full control effect; nearly all actives have a fitted effect of over 65% in size
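IDH1-R132H (0.5 ug/mL) preincubated 30 min with compound, then NADPH (0.016 mM) and alpha-KG (2 mM) added; 80 min at RT, pH 7.5. Remaining NADPH coupled via diaphorase/resazurin to fluorescence (540/590 nm); concentration-response curves normalized to no-enzyme control.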
VDR inh = Inhibitors of the vitamin D receptor (VDR): qHTS. Vitamin D3 receptor (Homo sapiens), P11473. VDR-SRC2-3 peptide fluorescence polarization, 2 h. Potency, µM, for the others: max response, negative = inhibition, actives largely listed as inhibitors. 400,000 tested, 0.93% active; further: potency means the concentration at half of the fitted maximal effect; on the % scale 0 is the no-effect control and ±100 the full control effect
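After 23 nl compound addition and a short centrifugation, plates sat for 2 hours at ambient temperature; polarization of fluorescence then indicated loss of VDR binding to peptide SRC2-3.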
USP1-UAF1 confirm = Inhibitors of USP1/UAF1: Hit Validation in Primary Assay. Potency, µM (titrated, usually from 114 µM), without a hit: at the top dose activity change, negative = inhibition, usual class: inhibitors. shares compounds with VDR inh. Ub-Rhodamine cleavage, fluorescence kinetic read. AID 540327, 2011. 50 tested, 50% active
VDR confirm = qHTS for Inhibitors of the vitamin D receptor (VDR): Hit Validation in Primary Screen; shares compounds with VDR inh; VDR-coactivator inhibition assay, qHTS confirmation; Potency, µM, most hits filed as inhibitors; 840 tested, 89% active; further: potency means the concentration at half of the fitted maximal effect
VDR FP = qHTS for Inhibitors of the vitamin D receptor (VDR): Hit Validation using a Fluorescein Assay; shares compounds with VDR inh; VDR-coactivator binding, fluorescein fluorescence polarization; Potency, µM (titrated, usually from 57.1 µM), inactives show at the top dose activity change, negative = inhibition, most hits filed as inhibitors; 840 tested, 48% active; AID 602200, 2012; further: potency means the concentration at half of the fitted maximal effect
VDR bla = qHTS for Inhibitors of the vitamin D receptor (VDR): Hit Validation using a Beta-Lactamase Assay; shares compounds with VDR inh; VDR beta-lactamase reporter cells, FRET ratio; cells co-treated with VDR agonist LG190178; Potency, µM (top dose mostly 46.1 µM), inactives show at the top dose activity change, negative = inhibition, most hits filed as inhibitors; 840 tested, 23% active; AID 602202, 2012; further: potency means the concentration at half of the fitted maximal effect; on the % scale 0 is the no-effect control and ±100 the full control effect
VDR viability = qHTS for Inhibitors of the vitamin D receptor (VDR): Hit Validation using a Cytotoxicity Assay. 840 tested, 18% active. shares compounds with VDR inh. cytotoxicity counter-screen, cell viability, qHTS. Potency, µM (titrated, usually from 48.3 µM), inactives show top-dose activity change, negative = cytotoxicity, usual class: cytotoxic;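 further: potency means the concentration at half of the fitted maximal effect; plate controls were DMSO for no effect and high-concentration cycloheximide for full effect; nearly all actives have a fitted effect of over 75% in size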
An asterisk follows results filed as active; ? = inconclusive; · = not tested or not shown; [ ] = remark or other dose. Compounds with a hit are over-represented: about 5.2% of the library has one in this group of screens. The call rests on the fitted dose curve; in most records, active means well fitted curve in the direction sought with a large enough effect; inconclusive means small, poorly fitted or top-dose-only effect, or another doubt; inactive means no such curve, though single readings can be large; an effect the other way counts as inactive or inconclusive.

SMILES	TrxR1 inh	TrxR1 substrate	Sfp PPTase inh	PLK1 PBD block	mIDH1 inhibitor	VDR inh	VDR confirm	VDR FP	VDR bla	VDR viability	others
CCCC(=O)Nc1nc2ccc(OCC)cc2s1	2.6%	-3.3%	7.1%	-14.7%	-6.5%	1.0%	·	·	·	·
O=C(Nc1cccc(-n2cnnn2)c1)c1cnccc1Cl	24.3%	-1.0%	7.0%	-9.1%	6.0%	4.0%	·	·	·	·
COc1ccccc1CNc1ccnc(-c2ccccc2CN(C)C)n1	·	·	10.7%	·	·	-2.4%	·	·	·	·
CC(=O)NC(c1ccco1)c1ccc2cccnc2c1O (stereo not drawn)	-10.7%	-10.4%	10.1%	-11.0%	0.2%	-7.8%	·	·	·	·
CCCc1nnc(NC(=O)c2nc(S(=O)(=O)Cc3ccc(C)cc3)ncc2Cl)s1	50.1µM*	4.7%	-14.1%	-20.9%	3.3%	28.2µM*	?	7.94µM*	18.4µM*	20.6µM*
Oc1c(C(c2ccccc2)N2CCOCC2)ccc2ccccc12 (stereo not drawn)	3.16µM*	-11.8%	·	1.19µM*	31.3%	20µM*	4.74*	3.16µM*	3.0%	?
CC(=O)N1CCc2c(sc(NC(=O)c3ccc([N+](=O)[O-])o3)c2C(N)=O)C1	·	·	·	?	9.8%	·	·	·	·	·
CCOC(=O)C(=Cc1ccc(F)cc1)C(=O)OCC	·	·	-7.3%	·	·	·	·	·	·	·
O=[N+]([O-])c1ccc(/C=N/NC(=S)Nc2ccccc2F)o1	-55.3%	-10.5%	-11.6%	?	4.8%	-13.6%	·	·	·	·
CC(C)c1ccc(C(=O)OCC(=O)Nc2cccc(S(=O)(=O)NC3=NCCC3)c2)cc1	·	·	·	2.0%	9.5%	·	·	·	·	·
CCOC(=O)c1ccc(N=Cc2nc(-c3ccccc3)oc2OC(C)=O)cc1	2µM*	-1.9%	-8.5%	4.74µM*	0.9%	17.8µM*	4.23*	?	1.7%	-9.5%
Cc1nc(NC(=O)c2ccc(Cl)cc2)sc1Cc1ccc2c(c1)OCO2	13.5%	9.1%	20µM*	?	-15.3%	79.4µM*	?	?	-22.9%	?
CCCS(=O)(=O)c1ncc(Cl)c(C(=O)Nc2sc3c(c2C(=O)NCC)CCCC3)n1	?	1.8%	·	·	·	·	3.16*	?	5.8µM*	?
O=C(N[C@@H](Cc1ccccc1)C(=O)CCl)OCc1ccccc1	21.2µM*	8.7%[57.1 µM]	·	29.9µM*	-6.2%	5.62µM*	·	·	·	·	USP1-UAF1 confirm=26.4µM*
CCc1nc2c(OCc3ccccc3C(=O)OC)cccn2c1N(C)C(=O)c1cccc(OC)c1	·	·	·	1.1%	·	·	·	·	·	·
COC(=O)[C@@H]1CC[C@H](C)[C@@H](c2ccc(C)cc2)N1C(=O)c1ccc(/C=N\O[C@@H](C)CN2CCCCc3nc(C)c(C)cc32)cc1	·	·	3.1%	·	·	·	·	·	·	·
C=CCN1C(=O)/C(=N/n2cnnc2)c2ccccc21	-30.4%	-21.8%	-0.6%	-23.5%	7.3%	39.8µM*	16.8*	?	22.9%	-25.5%
CCOc1ccc(C(=O)c2oc3ccccc3c2NC(=O)c2cc(-c3ccc(C)cc3)on2)cc1	26.1%	-0.9%	·	·	-7.0%	7.8%	·	·	·	·
CC(=O)Oc1oc(-c2ccccc2)nc1C=Nc1ccccc1	39.8µM*	-13.4%	-16.6%	?	-0.8%	39.8µM*	10.6*	12.6µM*	18.3%	-23.0%
COc1cc(N[C@@H](C)CCCN)c2ncccc2c1	·	·	1.7%	·	·	4.6%	·	·	·	·	USP1-UAF1 confirm=20µM*
CCN1CCN(C(c2ccc(C(F)(F)F)cc2)c2ccc3cccnc3c2O)CC1 (stereo not drawn)	3.55µM*	5.7%[57.1 µM]	-22.5%	3.77µM*	-0.8%	25.1µM*	?	10µM*	8.1%	-5.1%
CC1CN(CCOc2ccc(Cl)cc2Cl)CC(C)O1 (stereo not drawn)	1.2%	8.5%[0.457 µM]	-15.8%	0.2%	2.8%	-7.0%	·	·	·	·
COc1ccc([N+](=O)[O-])cc1NC(=S)NC(=O)C(C)(C)C	?	0.9%	3.2%	?	1.2%	18.2%	·	·	·	·
COc1cc(/C=C2\C(=O)N(c3ccc(S(N)(=O)=O)cc3)N=C2C)ccc1OC(=O)c1ccco1	-32.5%	-1.1%	?	3.77µM*	10.9%	?	10*	3.55µM*	-10.6%	-17.8%
Cc1ccc(SCC(=O)Nc2cc(C)on2)cc1	12.1%	5.5%	19.0%	?	6.2%	-14.9%	·	·	·	·
Cc1ccc(C(=O)c2no[n+]([O-])c2C(=O)c2ccc(C)cc2)cc1	0.891µM*	-3.2%	?	?	7.8%	?	10*	17.8µM*	6.51µM*	13.4µM*
O=C(O)c1cc(Nc2cc(Cl)c3nonc3c2[N+](=O)[O-])ccc1O	1.78µM*	-21.2%	44.7µM*	4.74µM*	7.0%	3.55µM*	2.67*	?	3.3%	19.0%

Screens as filed in PubChem BioAssay.
